The values that follow come from PubChem BioAssay (EPA / NIEHS).

Inconclusive results are not listed. Calls of active or inactive are those of the source. How the source made its calls: active means hit-call score of the fitted dose curve at least 0.9, where 1 is the maximum; inconclusive means response in the unintended direction; inactive means score below 0.9.

Test [1] has as its system guinea pig Muscarinic, Peripheral (Mperiperal) Receptor, Non-selective Binding, gene 100379235. Description: NVS_GPCR_gMPeripheral_NonSelective: NovaScreen (NVS) G Protein-Coupled Receptor Assay for guinea pig Muscarinic, Peripheral (Mperiperal) Receptor, Non-selective Binding (AID 2283250). Summed up: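 Guinea pig bladder membranes, radioligand binding read 1 h after dosing by filter scintillation counting; loss of signal vs DMSO. Primary duplicate screen at 25 uM, then concentration-response up to 50 uM.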

Test [2] addresses human Serotonin, 5-Hydroxytryptamine Receptor 6 (5HT6), HTR6 (gene 3362) (UniProt P50406). Description: NVS_GPCR_h5HT6: NovaScreen (NVS) G Protein-Coupled Receptor Assay for human Serotonin, 5-Hydroxytryptamine Receptor 6 (5HT6) (AID 2283253). In outline: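 Radioligand binding to 5HT6 in HEK293-derived membranes, cell-free, 1 h after dosing; bound ligand measured by filter-based scintillation counting. Primary screen in duplicate at 25 uM; actives retested in concentration series.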

Test [3] deals with human Serotonin, 5-Hydroxytryptamine Receptor 2A (5HT2A), HTR2A (gene 3356) (UniProt P28223). Description: NVS_GPCR_h5HT2A: NovaScreen (NVS) G Protein-Coupled Receptor Assay for human Serotonin, 5-Hydroxytryptamine Receptor 2A (5HT2A) (AID 2283249). In outline: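 Human cortex membranes, cell-free radioligand binding; filter-based scintillation read 1.5 h after dosing. Duplicate screen at 25 uM first; displacement of specific binding (loss of signal) versus DMSO.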
Chain of human Serotonin, 5-Hydroxytryptamine Receptor 2A (5HT2A), HTR2A (gene 3356) (P28223 whole entry, looked up): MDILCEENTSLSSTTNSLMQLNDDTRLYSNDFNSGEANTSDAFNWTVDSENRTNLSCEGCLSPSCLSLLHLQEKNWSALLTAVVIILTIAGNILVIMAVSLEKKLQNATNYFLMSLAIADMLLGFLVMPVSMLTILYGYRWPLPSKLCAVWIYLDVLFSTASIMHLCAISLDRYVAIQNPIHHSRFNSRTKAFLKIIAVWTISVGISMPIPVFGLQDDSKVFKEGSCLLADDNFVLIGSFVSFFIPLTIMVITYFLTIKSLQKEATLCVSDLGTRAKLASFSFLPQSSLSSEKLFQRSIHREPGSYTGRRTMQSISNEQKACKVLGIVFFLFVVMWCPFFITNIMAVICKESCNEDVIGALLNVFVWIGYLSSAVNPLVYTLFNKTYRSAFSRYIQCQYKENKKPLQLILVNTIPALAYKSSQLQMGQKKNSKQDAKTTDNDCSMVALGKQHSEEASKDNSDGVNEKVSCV

Test [4] deals with human Serotonin, 5-Hydroxytryptamine Receptor 5A (5HT5A), HTR5A (gene 3361) (UniProt P47898). Description: NVS_GPCR_h5HT5A: NovaScreen (NVS) G Protein-Coupled Receptor Assay for human Serotonin, 5-Hydroxytryptamine Receptor 5A (5HT5A) (AID 2283251). Summed up:
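Cell-free radioligand displacement binding on HEK293-derived membrane protein, 1 h incubation, filter-based scintillation counting. Primary screen in duplicate at 25 uM, actives followed in concentration series; loss of signal fitted versus DMSO.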

Test [5] addresses guinea pig Opioid, Kappa 1 Receptor (OpiateK), OPRK1 (gene 100135587) (UniProt P41144). Description: NVS_GPCR_gOpiateK: NovaScreen (NVS) G Protein-Coupled Receptor Assay for guinea pig Opioid, Kappa 1 Receptor (OpiateK) (AID 2283252).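 Further: radioligand displacement from kappa opioid receptor in guinea pig cerebellar membranes; active means reduced radioligand binding relative to DMSO.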 Summed up:
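Guinea pig cerebellar membranes were incubated with a radioligand for 2 h after compound addition; bound radioactivity was read by filter-based scintillation counting. Loss of specific binding relative to DMSO baseline defined activity; primary screen at 25 uM in duplicate.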

For test [6], the target named is human Adenosine A1 Receptor (AdoRA1), ADORA1 (gene 134) (UniProt P30542). Description: NVS_GPCR_hAdoRA1: NovaScreen (NVS) G Protein-Coupled Receptor Assay for human Adenosine A1 Receptor (AdoRA1) (AID 2283254). In outline:
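Membranes from human cortical tissue were incubated with radioligand and test chemical for 1 hour, then filtered and counted. Activity was taken as signal loss relative to DMSO, screened at 25 uM in duplicate before concentration-response follow-up.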

In test [7] the target is guinea pig Leukotriene D4 Receptor (LTD4), CYSLTR1 (gene 100135514) (UniProt Q2NNR5). Description: NVS_GPCR_gLTD4: NovaScreen (NVS) G Protein-Coupled Receptor Assay for guinea pig Leukotriene D4 Receptor (LTD4) (AID 2283248). Summed up:
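Radioligand displacement on guinea pig lung membranes, 1 h incubation, filtration and scintillation counting; DMSO as negative control. Duplicate 25 uM primary screen, then singleton concentration-response up to 50 uM.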

The test system of test [8] is bovine Histamine 1 Receptor (H1), gene 281231. Description: NVS_GPCR_bH1: NovaScreen (NVS) G Protein-Coupled Receptor Assay for bovine Histamine 1 Receptor (H1) (AID 2283246). Summed up:
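Radioligand displacement on bovine cerebellar membranes, 1 h after dosing, filter-based scintillation read-out; loss of signal vs DMSO. Duplicate single-concentration screen at 25 uM, then concentration-response up to 50 uM for hits.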

For test [9], the system named is guinea pig Leukotriene B4 Receptor (LTB4), gene 100379538. Description: NVS_GPCR_gLTB4: NovaScreen (NVS) G Protein-Coupled Receptor Assay for guinea pig Leukotriene B4 Receptor (LTB4) (AID 2283247). As to the method: NVS_GPCR_gLTB4 is a biochemical, single-readout assay that uses extracted gene-proteins from Guinea pig spleen membranes in a tissue-based cell-free assay. Measurements were taken 2 hours after chemical dosing in a 48-well plate.NVS_GPCR_gLTB4 is one of one assay component(s) measured or calculated from the NVS_GPCR_gLTB4 assay. It is designed to make measurements of radioligand binding, a form of binding reporter, as detected with scintillation counting signals by Filter-based radiodetection technology.Data from the assay component NVS_GPCR_gLTB4 was analyzed into 1 assay endpoint. This assay endpoint, NVS_GPCR_gLTB4, was analyzed in the positive analysis fitting direction relative to DMSO as the negative control and baseline of activity. Using a type of binding reporter, loss-of-signal activity can be used to understand changes in the binding as they relate to the gene Ltb4r. Furthermore, this assay endpoint can be referred to as a primary readout, because the performed assay has only produced 1 assay endpoint. To generalize the intended target to other relatable targets, this assay endpoint is annotated to the gpcr intended target family, where the subfamily is rhodopsin-like receptor.
Binding assays used specific radioligands (tritiated, iodinated) with non-radioactive competitive displacement ligands in agonist or antagonist protocols (as indicated) and various reference compounds and inhibitors to titrate specific binding to receptors and transporters. Most enzyme assays (CYPs, kinases, phosphatases, proteases, HDACs) used recombinant protein and specific substrates (fluorescence mostly, some colorimetric and radioactive) and inhibitors, followed by a biochemical separation of substrate and product. All assays for the biochemical HTS were initially run in duplicate at a single concentration (10 uM for CYP450 assays and 25 uM for all others). Assay-chemical combinations meeting a pre-defined threshold (e.g., 30% inhibition and other criteria defined below) were then run in singleton concentration-response format with maximum concentration of 20 uM for CYPs and 50 uM for all others. Each assay was run with positive and negative controls, and concurrent controls on every plate. The follow-up (secondary) screen tested active chemical-pairs in concentration series, as well as a few additional assays not tested in the primary screen, some selected negative inactives, and several cases re-run in the concentration series for confirmatory purposes.

Test [10] is described as follows: NVS_GPCR_bNPY_NonSelective: NovaScreen (NVS) G Protein-Coupled Receptor Assay for bovine Neuropeptide Y (NPY) Receptor, Non-selective Binding (AID 2283245). In outline: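 Bovine hippocampal membranes incubated 1 hour with radioligand and test chemical. Bound ligand measured by filter-based scintillation counting. Single-concentration screen at 25 uM in duplicate, then concentration-response up to 50 uM.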

Chain of human Serotonin, 5-Hydroxytryptamine Receptor 5A (5HT5A), HTR5A (gene 3361) (P47898 whole entry, looked up): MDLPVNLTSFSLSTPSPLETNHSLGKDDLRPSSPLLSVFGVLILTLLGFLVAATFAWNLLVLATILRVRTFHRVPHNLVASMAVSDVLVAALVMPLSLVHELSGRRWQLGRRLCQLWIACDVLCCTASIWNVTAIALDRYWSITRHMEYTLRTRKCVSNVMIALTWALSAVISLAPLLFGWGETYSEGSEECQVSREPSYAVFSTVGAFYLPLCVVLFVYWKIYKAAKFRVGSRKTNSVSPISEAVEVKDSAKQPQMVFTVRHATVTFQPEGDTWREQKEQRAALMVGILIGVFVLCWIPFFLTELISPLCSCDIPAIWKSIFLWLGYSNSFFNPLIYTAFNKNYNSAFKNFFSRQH
Chain of human Adenosine A1 Receptor (AdoRA1), ADORA1 (gene 134) (P30542 whole entry, looked up): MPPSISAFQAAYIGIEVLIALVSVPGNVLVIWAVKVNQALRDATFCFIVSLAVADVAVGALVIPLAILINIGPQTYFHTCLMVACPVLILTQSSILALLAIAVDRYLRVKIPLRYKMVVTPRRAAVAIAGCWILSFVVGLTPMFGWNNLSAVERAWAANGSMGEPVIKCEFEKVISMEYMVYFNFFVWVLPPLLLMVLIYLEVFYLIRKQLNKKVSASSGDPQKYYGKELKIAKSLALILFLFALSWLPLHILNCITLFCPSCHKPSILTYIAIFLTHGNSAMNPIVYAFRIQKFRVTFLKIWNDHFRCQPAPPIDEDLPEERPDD
Chain of guinea pig Leukotriene D4 Receptor (LTD4), CYSLTR1 (gene 100135514) (Q2NNR5 whole entry, looked up): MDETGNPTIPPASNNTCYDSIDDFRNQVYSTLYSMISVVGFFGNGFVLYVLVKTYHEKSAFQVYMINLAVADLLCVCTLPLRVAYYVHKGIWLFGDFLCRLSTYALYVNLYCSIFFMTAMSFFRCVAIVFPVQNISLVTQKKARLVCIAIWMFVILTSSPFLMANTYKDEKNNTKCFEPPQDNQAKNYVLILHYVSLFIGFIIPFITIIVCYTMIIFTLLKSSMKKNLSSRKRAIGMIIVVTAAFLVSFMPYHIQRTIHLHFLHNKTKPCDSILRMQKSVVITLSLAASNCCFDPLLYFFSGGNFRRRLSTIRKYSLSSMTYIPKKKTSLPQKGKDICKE
Chain of guinea pig Opioid, Kappa 1 Receptor (OpiateK), OPRK1 (gene 100135587) (P41144 whole entry, looked up): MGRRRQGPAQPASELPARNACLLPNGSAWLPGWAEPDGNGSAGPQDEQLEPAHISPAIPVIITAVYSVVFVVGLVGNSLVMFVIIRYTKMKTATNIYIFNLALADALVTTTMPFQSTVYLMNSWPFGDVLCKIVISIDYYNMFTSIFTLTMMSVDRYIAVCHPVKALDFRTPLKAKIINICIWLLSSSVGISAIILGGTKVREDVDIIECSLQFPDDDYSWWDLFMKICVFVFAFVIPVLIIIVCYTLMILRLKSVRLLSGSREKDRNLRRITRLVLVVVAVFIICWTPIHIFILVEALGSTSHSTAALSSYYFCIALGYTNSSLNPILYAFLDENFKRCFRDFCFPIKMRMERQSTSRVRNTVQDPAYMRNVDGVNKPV
Chain of human Serotonin, 5-Hydroxytryptamine Receptor 6 (5HT6), HTR6 (gene 3362) (P50406 whole entry, looked up): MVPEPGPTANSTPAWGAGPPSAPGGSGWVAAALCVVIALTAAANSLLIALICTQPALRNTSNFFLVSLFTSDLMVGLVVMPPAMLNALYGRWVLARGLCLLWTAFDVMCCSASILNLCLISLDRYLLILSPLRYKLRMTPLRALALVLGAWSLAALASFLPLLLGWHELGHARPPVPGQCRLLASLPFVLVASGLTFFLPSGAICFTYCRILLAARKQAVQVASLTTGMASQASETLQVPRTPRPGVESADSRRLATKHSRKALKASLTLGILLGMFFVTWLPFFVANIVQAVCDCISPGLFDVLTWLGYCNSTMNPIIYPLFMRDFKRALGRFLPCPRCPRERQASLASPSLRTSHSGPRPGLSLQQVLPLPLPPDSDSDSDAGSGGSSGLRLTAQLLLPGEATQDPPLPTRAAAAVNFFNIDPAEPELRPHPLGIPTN

Consider `CCCCCCCCN(C)C`, for which the call in test [1] and in test [2] was inactive.
Regarding `c1ccc(C(O[C@@H]2CCCN(CCc3ccc4c(c3)OCO4)C2)c2ccccc2)cc1`, the half-maximal activity concentration (AC50) was 10.1 µM (active) in [3]; 0.0261 µM (active) in test [1]; 25 µM (active) in test [4]; 3.06 µM (active) in [5]; 25 µM (active) in [2]; 20.7 µM (active) in test [6].
`CCN(CC)C(=S)SSC(=S)N(CC)CC`: the half-maximal activity concentration (AC50) in [7] is 1.24 µM (active); in test [2], 8.33 µM (active). Besides, in test [5], the call was inactive.
As to `OCC(CO)(CO)CO`, the call in [8] was inactive.
For `c1ccc2cc3ccccc3cc2c1`, the result in test [2] was inactive.
For the compound `O=S(=O)(O)c1ccc(N=Nc2c(O)ccc3cc(S(=O)(=O)O)ccc23)cc1`, the result in [4], in [5] and in test [6] was inactive.
Consider `COCc1nnc(-c2ccc[n+]([O-])c2)n1-c1c(Cl)c(Cl)cc2[nH]c(=O)c(=O)[nH]c12`, for which the compound was called inactive in test [9], in test [7] and in [2]. Further, in [6], the concentration at half-maximal activity (AC50) is 32.2 µM (active).
In the case of `Cc1nccn1-c1ccc(Sc2cccc(C3(C(N)=O)CCOCC3)c2)cc1`, the AC50 in [9] is 8.42 µM (active); in test [1], 25 µM (active); in test [5], 2.06 µM (active). Besides, the outcome in test [6] was inactive.
For `COc1cc(C(C)C)c2c(c1)S(=O)(=O)N(COc1cc(=O)n3cccc(OCCN4CCCCC4)c3n1)C2=O`, the compound was classed as inactive in test [10]. Further, the values for the AC50 in test [1], in test [5] and in test [2] were 2.22 µM (active), 5.55 µM (active) and 2.55 µM (active), respectively.
For the compound `O=C(NO)C1(NS(=O)(=O)c2ccc(Oc3ccc(F)cc3)cc2)CCOCC1`, the AC50 in [9] was 7.03 µM (active).
In the case of `NC(=O)N1c2ccccc2C=Cc2ccccc21`, the compound was classed as inactive in [8]. Further, the AC50 in test [6] is 7.33 µM (active).
On to `CCCCCCCCCC`, for which the compound was called inactive in test [8], in test [3], in test [1], in [4], in test [2] and in test [6].
`CCCOc1ccc(S(=O)(=O)N2CCN(CC)CC2)cc1-c1nc2c(CC)n(Cc3ccccn3)nc2c(=O)[nH]1`: in test [5], the compound was classed as inactive. Besides, the AC50 in test [6] was 6.54 µM (active).
On to `C=CCc1cc(S(=O)(=O)c2ccc(O)c(CC=C)c2)ccc1O`, for which the AC50 in [4] was 25 µM (active); in test [2], 0.0408 µM (active); in [6] it was 3.19 µM (active).
As for `CCn1nc(C)c2c1C(=O)NCC(c1ccc(O)cc1)=N2`, the result in test [3], in test [5], in test [2] and in test [6] was inactive.
With `CC[C@H](C)C(=O)O[C@H]1C[C@H](O)C=C2C=C[C@H](C)[C@H](CC[C@@H](O)C[C@@H](O)CC(=O)O)[C@H]21`, the concentration at half-maximal activity (AC50) in [9] was 0.328 µM (active).
For the compound `CCCCCCCCCCCCCCCCOS(=O)(=O)O`, the concentration at half-maximal activity (AC50) in [7] was 4.26 µM (active); in test [4] it was 20.6 µM (active).
For the compound `CCCC(CCC)C(=O)O`, the compound was called inactive in test [10].
On to `CC(C)c1nnc2ccc(-c3ocnc3-c3cc(F)ccc3F)cn12`, for which the compound was classed as inactive in test [7].
For the compound `CC(C)C(=O)Nc1ccc([N+](=O)[O-])c(C(F)(F)F)c1`, the result in test [10] and in [6] was inactive. In addition, the AC50 in test [2] was 4.5 µM (active).

The AC50 is the concentration at which the activity in the assay is half-maximal.
